Laboratory results as given in PubChem BioAssay AID1508600 (Functional Genomics Laboratory (NCATS/FGL), 2020).
Hit rate of the full screen: of about 53,000 sequences, about 3,700 (7%) were called active.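 How the source made its calls: active means gene knockdowns whose robust z-score for IL-1 alpha signal is at least 2 or at most -2, so actives lie on both sides; inactive means the rest.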 Shown is part of a subset that was picked to be rich in actives.

Test: Components of the Cytosolic LPS Sensing Pathway: Gene Identification via Genome-wide siRNA Screen;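 further: robust z of the log signal after scaling to non-targeting control siRNA wells of the plate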
Conditions: RAW264.7 macrophages, IL-1a HTRF, actives lie on both sides, screened at 100 nM (by protocol), cells primed 5 h with Pam3CSK4 first
In short: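 RAW264.7; siRNA 100 nM final, RNAiMAX, 48h 37 degrees C; Pam3CSK4 5 h; LipidA + TransIT-TKO 24 h; IL-1a HTRF; CellTiter-Glo viability; robust z vs negative-control median.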

z-score, active:
GGUUCUUUUUACUCAGUGGTT against Ankhd1 -2.53, CGAACGUGAUGAGUUAUGGTT against Vmn1r83 -2.67, CCAGUAUCUAAUUGGAAUATT against Paqr8 2.07, GGUUGUCGCCAGAAUCAAGTT against Slc9a3r2 2.28, GGAAGACCUUGAAUUCCAGTT against Tspan31 2.87, GGGCUAAGGCGAAAAGACUTT against Msx2 3.24, GCUAACGAAGGUAGUGUACTT against Gtpbp8 3.34, GGGUCUUCAGUAUUAACACTT against Yae1d1 2.62, GCUACUAUCACAUAUGCACTT against Olfr1122 -2.09, GGAGCUUUGAAGAGACUGGTT against Olfr117 -2.32, GGGUCUUAUGGAAGUGUUUTT against Stk3 7.27, GGGAACAAACCUUGAUUCUTT against Adam24 3.49, CCAUGUCAAUAUAGCUGUCTT against Igfbpl1 2.25, GCCCUAAAUCCUUUUAUUATT against Trpc7 2.78, GGGUUGUCGUUCAGUUUACTT against Art2a 2.8, GGCUUUCUUUGCCAUGACCTT against Copg1 -2.93, GCCAUUUUAGAGCAGAUCCTT against Rundc3a -2.33, CCAUUUCCCAUUUCUGAAGTT against 1700001P01Rik -2.22, GGCGAAAAGACCAGUUAUGTT against Man2c1 2.31, GGGCUUGUAGAUGUGCGUATT against Hic2 3.32, GCUGACCGGCAUUUACCAUTT against Mcm2 2.78

z-score, inactive:
GGUCAAAGAUGCUAUAAAATT against Olfr993 -0.843, GGGUGAAAUCUAUCUCCAUTT against Agfg1 -1.85, GGAGGCCAAAGGACUGAUCTT against Hectd4 1.56, GGACUGGAAGAAUUUUUUGTT against Mrpl47 0.293, GGCUCCUAACUCACUGGGATT against Ormdl1 0.0548, GGAACAACCACGGAACCCATT against Il1r2 0.335, GGCUCACAUUGUAACUUAGTT against Krtap5-2 1.41, GCAGCUCCUUUAUACCCACTT against Mxra7 -1.25, GGUUUACUUCCCAUACCUGTT against Pold1 0.701, GCCCUUGAACGGAGAAUAGTT against Brk1 -1.59, GGAUUCCAGAUUAAAUGAUTT against Rfc1 1.09, GGAGGAAAUGAAAACCUUUTT against Cep89 -0.823, GCGAGGAAAGAGCACUGUATT against Fam107a -0.103, GGCUACAACCAAAUCUUCATT against Papln 0.873, GGUUCCUACACGAAAGGAUTT against Eif2b4 0.14, GGAUCCUGCUCAAAAAAGUTT against Arxes1 -0.431, GGAUAAAGUUUAAGGAUGGTT against Vmn1r40 -0.43, CCGCGUGUUCCUUCUGAUUTT against S1pr3 1.43, GGUACAGAAUAUGUCACAGTT against Olfm3 0.627, GGUUUUGUCACCAUAGCCATT against 3110040N11Rik -0.762, CCUGAAAGAUAACAAGUGGTT against Rnls 0.0112, GACGAAUAUCAUCUCACACTT against Olfr875 0.901, GGACAAGAUGAUCUGCCUATT against Lrrc8a 0.722, GGGUAUGACCGGUAUUACATT against Atp5j2 0.213, CGGAUUGUAAAGAACUGCATT against Sfrp1 -0.0934, CGUUUAAAGACUAGCAAGATT against Tab1 0.0468, GGGUUAUCUAUGCAAAUCCTT against Odc1 0.569, CCGUAUGUAACCAUCAAAGTT against Ncf1 0.281, GGAUGUUGAUUUUCAUGGUTT against Grpel2 1.13, AGUUCCAGGCGCAGAAACCTT against D8Ertd738e 1.46, GGAGGACGUAACUAAAUCATT against Napepld -0.934, GGCAUAAACCACUUCCAGCTT against Dedd2 0.342, GGAGUUUGCCAGUGAAUUUTT against Ptpn22 -0.603, GGAUUAUUUUAAGUGGAGATT against Dna2 -0.103, GGUGUGCUCUGUAAAUCAUTT against Trappc2 0.656, GGUUAUGAGGCUUAAUAAATT against Atxn7l1 0.965, CCCUUCUCUGAUUGUCUGATT against Lce3b -0.452, CCUAAACUCACUCUUGUGUTT against Chrna6 -0.000677, CCUUCUAGAGUACAUCAUATT against Prl7d1 0.298, UGAAAAGAGCAAUGAAGAATT against Olfr177 -0.36, CCAUUGAGGUAAUGUUUGATT against Rmnd1 0.978, GCAGCAAUACAUCCUUCAUTT against Cdh1 1.12, GCGGGCUUUGCUGAGAUUUTT against Zbtb48 0.604, GGAAUGCAAAAAACUCUGGTT against Gzmg 0.906, GGCAGUGAUGUUUCUCUCGTT against Tmem198b 0.152, GCCACGUUCCCUUGAUCAUTT against Mx2 1.4, CGUGUUCAAAAGAGUUUUCTT against Sos1 1.22, CCAGAUAGGUAAAAAACAATT against Acta2 -0.562, GGCUUGAAUCACCAACCAGTT against Sgcz 0.224, GCCAUACACAGUGGCAUAATT against Zfp811 0.395, GGUUUUUAACCAAACAUGATT against Actr3 -0.784, GGGCUAAAUUCAUGGGUUCTT against Timp1 0.681, GCACCUUGUCAACCAUUACTT against Kctd7 0.842, GGUCUUUCUUCGAGGAGUCTT against Ccdc33 -1.03, UACUUAGGCCCUUGAGCAUTT against Timm10 0.725, GGGACUUAAGUGAAGUUCATT against Ogfod2 0.232, GGAAGACAUAAUAAUAGAGTT against Rad17 -1.39, GCCUAAGAUCUGGACCUAATT against Timm44 -0.35, GCUUCUUCCUUAGAUGGCATT against Kcnb1 -1.32, GGAAUAUGAGAAAAUGAGCTT against Ctsc 0.239, GGACAAAGAUGAAUAUGUGTT against Spag6l -0.34, CGAAGGCUUUUGAAUUCAATT against Pcdh17 0.41, CCCAAAGAUAGAGCUCUGUTT against Sec61a2 -1.94, GGUUUGAAAGGAGAAAGAGTT against Col4a6 0.366, GGCUGAAAAGAAAAACAGATT against Rgs5 -0.378, GGAAUUGUCUAACAGGCUGTT against Hoxd12 -0.025, GGAUGUGCAAGGAAUCUCATT against Spint1 0.741, GGUCCACUUAGUGGCUUAATT against Atp5pb -0.227, GCUAUCGUGAUAAUCUGGATT against Gxylt2 -0.113, GGUGAUUGCUGAAGACGAGTT against Fbxw8 -0.172, CGCUCCAUUGCUCAGUAUUTT against Vtn 1.63, GGCGUGAUCGCUCUCCAAUTT against Ncoa5 0.834, GCAUAAACUUUAGGCAUGGTT against Alg13 -0.123, GGACUGACUCUUUUUUAACTT against Uba3 -0.697, CCUGGUAAAAGACUGGGCUTT against Dnal1 1.76, CGUGGUGAACGAGAUUGAUTT against Kcnab1 1.21, GGAAAGAUGUCAAAGAAAUTT against Gnat2 -1.14, GGUCAAGAUCCGAAGCUACTT against Cntn2 -0.749, GCCAUGAUUUUCAUGUACGTT against Olfr711 0.241, GGUAAUAAGUCCCAUUUUCTT against Prpmp5 0.817, GGUGUUACAUAUGAGGAAUTT against Ociad1 1.61, GGUGUUACAGAUGUACCGATT against Nfkbid 0.0859, GGAAGAGGACAACCAGCUCTT against Cd82 0.59, GGGCAUUUUAACCAAAUGATT against Marchf11 0.544, GGAUUUUCACAUUGCAUCUTT against Dmrtc1a 1.49, GGGUUUCUUACUGAAGAAATT against Mindy2 -1.43, GGACGUGAAUGUGUUUGACTT against Cyp26b1 0.795
